Compound activity (PubChem BioAssay)
GLP1R inv ag – qHTS of GLP-1 Receptor Inverse Agonists (Inhibition Mode) | HEK293 GLP-1R CRE-luciferase, luminescence, 24 h; GLP-1R form is constitutively active | Potency, µM (top dose mostly 38.3 µM), for the others: top-dose activity change, negative = inhibition, hits mostly inhibitors | Glucagon-like peptide 1 receptor (Homo sapiens), P43220 | 410,000 tested, 1.6% active; note: % is set by controls: 0 for no effect and ±100 for the full control effect; nearly all actives have a fitted effect of over 55% in size
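qHTS in 1536-well format: reporter HEK293 cells expressing constitutive GLP-1R activity in DMEM + 10% Nu serum, 24 hr with compounds at 37 deg C, luminescence read after 12 min with detection reagent.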
RORgamma inh – qHTS for inhibitors of ROR gamma transcriptional activity; Nuclear receptor ROR-gamma (Mus musculus), P51450; Drosophila S2 Gal4-RORgamma UAS-luciferase reporter, 20 h; Potency, µM (top dose mostly 53.6 µM), without a hit: at the top dose activity change, negative = inhibition, usual class: inhibitors; 310,000 tested, 5.4% active; AID 2551, 2010; note: % is set by controls: 0 for no effect and ±100 for the full control effect; nearly all actives have a fitted effect of over 60% in size
Target sequence (P51450 whole entry, looked up, the tested form may be a part): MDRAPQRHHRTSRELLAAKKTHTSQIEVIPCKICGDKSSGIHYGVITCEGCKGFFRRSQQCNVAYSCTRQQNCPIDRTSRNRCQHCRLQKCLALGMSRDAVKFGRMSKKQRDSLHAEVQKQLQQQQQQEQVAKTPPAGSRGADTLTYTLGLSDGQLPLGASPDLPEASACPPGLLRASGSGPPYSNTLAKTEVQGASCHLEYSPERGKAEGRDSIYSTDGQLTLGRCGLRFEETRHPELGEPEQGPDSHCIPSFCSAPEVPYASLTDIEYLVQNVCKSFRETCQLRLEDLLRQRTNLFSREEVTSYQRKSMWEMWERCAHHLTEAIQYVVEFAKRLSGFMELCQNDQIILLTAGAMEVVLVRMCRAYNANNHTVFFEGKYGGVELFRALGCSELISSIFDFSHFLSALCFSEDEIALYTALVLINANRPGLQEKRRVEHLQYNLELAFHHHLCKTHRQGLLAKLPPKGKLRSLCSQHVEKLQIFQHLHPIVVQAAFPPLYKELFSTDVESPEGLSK
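A Gal4/UAS one-hybrid system in insect cells: metallothionein-promoter Gal4–ROR gamma fusion plus Photinus luciferase reporter. Copper sulfate 700 uM final, 20 hr ambient incubation, luminescent detection after 10 min with reagent.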
GLP-1R agonist – qHTS of GLP-1 Receptor Agonists; Glucagon-like peptide 1 receptor (Homo sapiens), P43220; HEK293 GLP-1R CRE-luciferase, luminescence, 4-6 h; cells express a hypersensitive GLP-1R form; Potency, µM (top dose mostly 45.6 µM), without a hit: at the highest dose activation, most hits filed as activators; 380,000 tested, 0.007% active; note: % of control where 0% means no effect
GLP1R cytotox – qHTS of GLP-1 Receptor Inverse Agonists: Cytotox Screen | HEK293 cAMP-luciferase reporter cells, luminescence, 24 h | Potency, µM (series often up to 38.3 µM), inactives show at the highest dose activity change, negative = inhibition, usual class: inhibitors | 410,000 tested, 0.13% active;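 note: loss of luciferase light is scored as toxicity; % is set by controls: 0 for no effect and ±100 for the full control effect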
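1536-well qHTS counterscreen of the MLSMR; 200 cells/uL, 12 h pre-incubation, 23 nL cpd, 24 h at 37 deg C 5% CO2, luciferase detection reagent, 12 min RT, luminescence. Inhibition = undesired.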
Gal4-VP16 FLuc – VP16 counterscreen qHTS for inhibitors of ROR gamma transcriptional activity | Drosophila S2 Gal4-VP16 UAS-luciferase, luminescence, 20 h | Potency, µM (doses to about 53.6 µM), inactives show at the highest dose activity, negative = inhibition, usual class: inhibitors | 310,000 tested, 3.5% active;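 note: Gal4-VP16 expression switched on by copper sulfate through the metallothionein promoter; % is set by controls: 0 for no effect and ±100 for the full control effect; nearly all actives have a fitted effect of over 50% in size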
The depositor's hits bear a star; ? = inconclusive; . = no result given; [ ] = dose if it differs, or a comment. In the library only some 5.9% were active in any assay of this set; here they are far more common. Calls come from the whole dose curve; as a rule, active = well fitted curve in the direction sought with a large enough effect; inconclusive = small, poorly fitted or top-dose-only effect, or another doubt; inactive = no such curve, though single readings can be large; an effect the other way counts as inactive or inconclusive. Potency is the fitted concentration of half-maximal effect.

SMILES	GLP1R inv ag	RORgamma inh	GLP-1R agonist	GLP1R cytotox	Gal4-VP16 FLuc
COc1ccc(-c2csc3nc(-c4cccnc4)nc(N4CCC(C(N)=O)CC4)c23)cc1OC	83%	-38%	27%	-13%	-19%
Cc1cc(C)c(OCC(=O)N(Cc2ccco2)Cc2ccco2)c(C)c1	?	.	.	2%	.
CNC(=S)NNc1ccccc1[N+](=O)[O-]	-1%[0.307 µM]	16µM*	0%	-3%[0.307 µM]	6%
CCC(NC(=S)NC1CCCCC1)c1ccc(C(C)C)cc1 (stereo not drawn)	.	1.8µM*	.	.	2.5µM*
C=C(C(=O)C(C)(C)O)C(O)c1ccc([N+](=O)[O-])cc1 (stereo not drawn)	.	-10%	.	.	-3%
COc1ccc(NC(=O)N2CCOc3ccc(Cl)cc32)cc1	-18%	.	.	1%	.
Cc1ccc(Cn2cnc3ccccc32)cc1C	?	10µM*	19%	6%	?
N#C/C(=C/c1ccco1)c1nc2ccccc2s1	16%	5µM*	-1%	10%	5.6µM*
COc1ccc(OC)c(/C=N/NC(=O)c2[nH]ncc2Br)c1	19%	2%	12%	6%	-2%
COc1ccc2oc(=O)c(C(=O)Nc3cccc(C)c3)cc2c1	28%	2.2µM*	2%	16%	?
O=C(CN1C(=O)c2ccccc2S1(=O)=O)c1ccccc1Cl	.	8.9µM*	.	.	?
CCCc1nc(Nc2nc3ccccc3o2)nc(C)c1C(=O)OCC	55%	6.3µM*	?	13%	?
CCN(CC)C(=O)C1=C(C)N(Cc2ccc(C(C)(C)C)cc2)C(=O)C(CC(=O)NC(c2ccccc2)c2ccccc2)C1 (stereo not drawn)	7.9µM*	.	6%	-24%	.
O=c1c(-c2cc(-c3ccc(F)cc3)nc3c2COc2ccc(Cl)cc2-3)coc2ccc(F)cc12	-6%	.	.	-1%	.
O=c1c2cc(Br)ccc2[nH]c(=S)n1Cc1ccccn1	-14%	2.8µM*	10%	?	?
CC(C)(C)C(=O)[C@@H]1[C@@H]2C(=O)N(Cc3ccccc3)C(=O)[C@@H]2[C@H]2c3ccccc3C=CN12	.	11µM*	.	.	?
CCNC(=S)NC(=NCc1cccnc1)Nc1nc(C)cc(C)n1	42%	11µM*	13%	-3%	?
CCc1ccc(NC(=S)Nc2cc(C(=O)O)ccc2N2CC3CC(C2)c2cccc(=O)n2C3)cc1 (stereo not drawn)	9%	10µM*	20%	0%	?
COc1ccccc1-c1nnc(NC(=O)c2ccc(S(=O)(=O)N(C)CC3CCCO3)cc2)o1 (stereo not drawn)	-10%	0.71µM*	-26%	-3%	1µM*
COc1cc(SC)ccc1C(=O)Nc1ccc(S(=O)(=O)Nc2nccc(C)n2)cc1	3%	.	.	-1%	.
COc1ccccc1/C=C1\S/C(=N/NC(=O)c2cccc(Br)c2)NC1=O	-14%	0.32µM*	-30%	15%	0.56µM*
Oc1ccc(/C=N/n2cc(-c3ccccc3)[nH]c2=S)cc1	22%	7.9µM*	-2%	-15%	0%
O=C(Nc1nnc(-c2ccc(Cl)s2)o1)C1CCCCC1	24%	.	-5%	2%	.
O=C(O)CCC(=O)Nc1ccc(-n2ccc(C(F)(F)F)n2)cc1	5%	-20%	9%	-7%	0%
CCN(CC)S(=O)(=O)c1ccc2c(c1)nc(CN(C)C(=O)Nc1ccc(F)cc1)n2C	7%	.	.	9%	.
SMILES	GLP1R inv ag	RORgamma inh	GLP-1R agonist	GLP1R cytotox	Gal4-VP16 FLuc
Cc1cccc(OCCN2CSC(=S)N(C)C2)c1	-25%	13µM*	-1%	-17%	14µM*
O=C(Nc1ccccn1)Nc1cccs1	16%	22%	-2%	8%	10µM*
Cc1ccc2[nH]c3c(N4CCc5ccccc5C4)ncnc3c2c1	?	?	2%	?	3.2µM*
S=C1NCN(Cc2ccccc2)CN1	-5%	2%	5%	4%	0%
Cc1ccccc1OCc1nc2ccccc2c(=O)n1/N=C/c1cccc([N+](=O)[O-])c1	4%	-9%	1%	-9%	-19%
Cc1noc(C)c1C(=O)N1CCC2(CC1)CN(c1cccc(-c3ccccc3)c1)C2	.	29%	.	.	-14%
O=C1c2ccccc2NC(c2ccccc2)N1/N=C/c1ccccc1 (stereo not drawn)	?	10µM*	-10%	-5%	11µM*
O=c1c2ccccc2nc(-c2ccco2)n1Cc1ccccc1	?	19%	?	-13%	?
N#Cc1cccc(-c2nc(NCc3cccnc3)c3ccccc3n2)c1	.	-39%	.	.	0%
CC1CCCCN1c1nc(-c2ccncc2)nc2ccccc12 (stereo not drawn)	?	11µM*	16%	19%	-19%
CC[C@H](C)[C@H](NC(=O)CNC(=O)[C@H](CCCNC(=N)N)NC(=O)CNC(=O)[C@@H](NC(=O)[C@H](Cc1ccc(O)cc1)NC(=O)[C@H](Cc1c[nH]c2ccccc12)NC(=O)[C@H](C)NC(=O)[C@@H]1CCCN1C(=O)[C@H](CC(N)=O)NC(=O)[C@@H](NC(=O)[C@H](CC(=O)O)NC(=O)[C@@H]1CCCN1C(=O)[C@@H](N)[C@@H](C)O)[C@@H](C)CC)[C@@H](C)O)C(=O)N[C@@H](CCCNC(=N)N)C(=O)N1CCC[C@H]1C(=O)N[C@H](C(=O)NCC(=O)N[C@@H](CCCNC(=N)N)C(=O)N[C@@H](Cc1ccccc1)C(N)=O)C(C)C	.	-15%	.	.	2%
COc1ccc(-n2c(=O)c3c(c4cc(OC)ccc4n3C)n(Cc3ccc(F)cc3Cl)c2=O)cc1	6%	.	-1%	1%	.
CC(=O)Nc1ccc2nc(NC(=O)c3ccc([N+](=O)[O-])o3)sc2c1	70%	?	5%	-11%	10µM*
COc1cc(OC)c2c(=O)c(-c3ccccc3)coc2c1	.	18%	.	.	-8%
COc1ccc(C(=O)Nc2ccccc2N2CCOCC2)cc1Br	?	18µM*	13%	5%	-21%
O=C(O)CNS(=O)(=O)c1ccc(Br)s1	0%	2%	8%	-1%	-5%
FC(F)(F)c1cccc(/C=N/NC(=S)NC2CCCCC2)c1	?	0.56µM*	13%	?	6.3µM*
CCc1ccc(CNC(=O)C(CC)n2nc(C)c3c(C)n(-c4ccccc4)nc3c2=O)cc1 (stereo not drawn)	?	.	.	-11%	.
Cc1cc(C)n(-c2nc(Nc3ccccc3C)nc(-n3nc(C)cc3C)n2)n1	.	2.8µM*	.	.	10µM*
CC(=O)Nc1sc2c(c1CN1CCN(c3ccc(F)cc3)CC1)CCCC2	7.1µM*	14%	-3%	-1%	2%
O=C(NNC(=O)C1CCN(Cc2ccc(F)cc2Cl)CC1)Nc1ccc([N+](=O)[O-])cc1	4µM*	-2%	0%	8%	-14%
COc1ccc(-c2noc(CCC(=O)Nc3cccc(C)c3)n2)cc1	-30%	0.28µM*	0%	7%	?
